Compound activity: PubChem, Center for Chemical Genomics, University of Michigan
The full list was thinned out, with hits kept by preference.
Dicer inh = blocks human Dicer maturation of pre-miR-21; 47,000 compounds, 6% hits; cat-ELCCA pre-miR-21 Dicer processing, chemiluminescence; active compounds read high; z-score at 25 µM; Q9UPY3; in the data active means z-score above about 3, passing the limit was not always enough;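 further: higher signal means more uncleaved substrate so more Dicer inhibition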
Target sequence (Q9UPY3 whole entry, looked up): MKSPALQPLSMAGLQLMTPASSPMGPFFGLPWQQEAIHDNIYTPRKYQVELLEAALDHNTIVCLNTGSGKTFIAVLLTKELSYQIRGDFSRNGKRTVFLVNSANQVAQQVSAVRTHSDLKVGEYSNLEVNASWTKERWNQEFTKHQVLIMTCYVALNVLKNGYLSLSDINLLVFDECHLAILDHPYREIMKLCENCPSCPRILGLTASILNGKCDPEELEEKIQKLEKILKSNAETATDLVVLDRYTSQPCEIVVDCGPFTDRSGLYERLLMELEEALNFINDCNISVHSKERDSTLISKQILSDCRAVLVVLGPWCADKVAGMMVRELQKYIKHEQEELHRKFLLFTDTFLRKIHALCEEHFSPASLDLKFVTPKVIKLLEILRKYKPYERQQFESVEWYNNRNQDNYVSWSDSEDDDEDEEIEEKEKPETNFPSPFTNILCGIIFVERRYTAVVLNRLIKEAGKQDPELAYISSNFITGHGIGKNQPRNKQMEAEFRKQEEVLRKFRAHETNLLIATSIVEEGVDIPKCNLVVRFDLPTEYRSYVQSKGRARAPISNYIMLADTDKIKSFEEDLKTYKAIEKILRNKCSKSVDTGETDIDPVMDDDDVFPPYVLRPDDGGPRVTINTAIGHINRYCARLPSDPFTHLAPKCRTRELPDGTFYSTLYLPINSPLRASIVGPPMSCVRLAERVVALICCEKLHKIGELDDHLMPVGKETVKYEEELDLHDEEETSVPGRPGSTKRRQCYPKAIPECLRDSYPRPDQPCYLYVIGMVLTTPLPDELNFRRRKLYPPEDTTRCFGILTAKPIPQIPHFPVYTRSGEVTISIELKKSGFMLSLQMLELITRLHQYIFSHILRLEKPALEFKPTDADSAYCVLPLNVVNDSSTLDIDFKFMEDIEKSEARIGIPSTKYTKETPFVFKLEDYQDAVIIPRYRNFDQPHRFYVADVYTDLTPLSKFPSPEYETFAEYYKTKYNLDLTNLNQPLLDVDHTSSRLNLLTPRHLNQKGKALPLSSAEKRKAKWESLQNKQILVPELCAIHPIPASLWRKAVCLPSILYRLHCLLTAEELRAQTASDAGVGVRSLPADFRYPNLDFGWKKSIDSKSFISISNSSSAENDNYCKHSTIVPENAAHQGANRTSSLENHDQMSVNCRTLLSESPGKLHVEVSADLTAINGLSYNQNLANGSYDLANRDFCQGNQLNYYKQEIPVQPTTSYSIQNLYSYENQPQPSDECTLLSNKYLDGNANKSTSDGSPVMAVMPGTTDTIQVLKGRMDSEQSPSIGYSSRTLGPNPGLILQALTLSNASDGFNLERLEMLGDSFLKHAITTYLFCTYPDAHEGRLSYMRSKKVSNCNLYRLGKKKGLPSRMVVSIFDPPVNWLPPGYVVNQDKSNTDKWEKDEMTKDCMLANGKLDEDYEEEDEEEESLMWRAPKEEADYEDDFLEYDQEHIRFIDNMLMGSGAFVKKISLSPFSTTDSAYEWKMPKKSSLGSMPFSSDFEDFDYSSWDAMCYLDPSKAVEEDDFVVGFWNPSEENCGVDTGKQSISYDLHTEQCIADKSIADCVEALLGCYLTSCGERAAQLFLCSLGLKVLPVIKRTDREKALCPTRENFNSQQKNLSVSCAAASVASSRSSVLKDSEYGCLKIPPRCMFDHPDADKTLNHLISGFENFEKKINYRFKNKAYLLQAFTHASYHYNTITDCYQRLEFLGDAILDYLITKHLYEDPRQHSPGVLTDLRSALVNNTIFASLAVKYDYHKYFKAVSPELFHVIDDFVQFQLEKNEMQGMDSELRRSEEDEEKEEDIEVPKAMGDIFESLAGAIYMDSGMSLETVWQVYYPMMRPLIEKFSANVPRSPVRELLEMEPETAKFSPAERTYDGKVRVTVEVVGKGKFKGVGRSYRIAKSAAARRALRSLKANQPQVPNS
Large screens that a line does not name were inactive.

Oc1cc2c(cc1C(c1ccc(C(F)(F)F)cc1)N1CCOCC1)OCO2 (centres undefined)	Dicer inh 6.5
CCOC(=O)c1sc(N/N=C/c2cccs2)c2c1CC(C)(C)CC2=O	none
O=C(COc1ccc2c(=O)c(-c3ccccc3Cl)coc2c1)OCc1ccccc1	none
O=C(Oc1ccc(-c2cnc3ccccc3n2)cc1)c1ccc(F)cc1	none
CCOC(=O)CN1C(=O)C(=O)c2ccccc21	Dicer inh 4.6
CCOC(=O)c1c(N/N=C/c2ccc(F)c(F)c2)n[nH]c1C	none
Cc1ccc(S(=O)(=O)N(C(=O)c2ccncc2)c2ccc3oc(=O)sc3c2)c(C)c1	Dicer inh 7.7
CCCN1C(=O)C2(/C(=C(/O)c3ccc(Cl)cc3)C(=O)C(=O)N2CCCN(C)C)c2ccccc21 (centres undefined)	none
N#Cc1cn(-c2ccc(Cl)cc2)c(=O)n(Cc2c(Cl)cccc2Cl)c1=O	none
COC(=O)C1=C(C(=O)OC)SC(=C2C(=S)C(C)(C)Nc3cc(C)ccc32)S1	none
COC(=O)c1sc(N2C(=O)C(O)=C(C(=O)c3cccs3)C2c2ccc(F)cc2)nc1C (centres undefined)	none
O=C(Nc1ccccc1)c1cc2ccc3ccccc3c2s1	Dicer inh 3.5
COc1cccc(=O)c2c(C)n(-c3ccc(C(=O)O)cc3)c(C)c12	none
Cc1nc(SCC(=O)c2ccc(Cl)cc2)n[nH]1	none
COc1ccc(OC)c(N2CC(=O)N(c3cc(OC)ccc3OC)CC2=O)c1	none
O=C(Nc1ccc(Cl)cc1Cl)Nc1cnn(-c2ccc(Cl)cc2)c1C(F)(F)F	none
Cc1ccc(O)c(C2=NN3C(C2)c2ccccc2OC3c2ccsc2)c1 (centres undefined)	none
CSC(=CC(=O)c1ccc(Cl)cc1)SC	none
COc1ccccc1OCC(O)Cn1c[n+](C)c2cc(C)c(C)cc21 (centres undefined)	none
O=C(NC1CCCC1)NS(=O)(=O)c1ccccc1Cl	Dicer inh 3.2
COC(=O)CSC1=C(C#N)C(c2ccco2)C(C(=O)Nc2ccc(Cl)cc2)=C(C)N1 (centres undefined)	none
COc1ccc(/C(O)=C2\C(=O)C(=O)N(CCN3CCNCC3)C2c2ccc(OC)cc2)cc1 (centres undefined)	none
CCOC(=O)c1cc(-c2ccc(Cl)cc2)n(-c2ccccc2)c1C	none
CCCCNCCn1cnc2c(N)ncnc21	none
C/C(COc1ccc(-c2csnn2)cc1)=N\Nc1cc(Cl)cc(Cl)c1	none
O=C(O)CCCc1ccc2ccc3cccc4ccc1c2c34	Dicer inh 4
COc1ccc(C2N=C(N)Nc3nc4ccccc4n32)cc1 (centres undefined)	none
O=c1oc2c(c(O)c1Cc1ccccc1)c(=O)[nH]c1ccccc12	none
CC1(C(=O)O)C2C=CC3(CN(Cc4ccccc4)C(=O)C31)O2 (centres undefined)	none
Cc1ccccc1-c1nnc2c3ccccc3c(C)nn12	Dicer inh 5
NC(=O)C1CCN(C(=O)N2c3ccccc3Sc3ccccc32)CC1	none
O=C(N/N=C/c1c(Cl)cccc1Cl)N/N=C/c1c(Cl)cccc1Cl	none
CC1CCN(C(=O)CCCC(=O)O)CC1	none
Cn1c(=O)c2c(nc(NCc3ccco3)n2Cc2ccccc2F)n(C)c1=O	none
COC(=O)c1sc(NC(C)=O)nc1C	none
N#Cc1c(-c2ccccc2)nc(SCc2ccccc2Cl)[nH]c1=O	none
CCOc1ccccc1NC1OC(=O)c2ccccc21 (centres undefined)	none
CC(=O)C(Sc1nnnn1-c1ccccc1)C(C)=O	none
Cc1ccc(C)n1-c1ccc(-n2c(C)ccc2C)cc1	none
Cc1cc(C)c(CN2C(=O)C(=O)c3ccccc32)cc1CN1C(=O)C(=O)c2ccccc21	Dicer inh 3.6
O=[N+]([O-])c1cc(C2SCCS2)ccc1Sc1ccc(C(F)(F)F)cn1	none
COc1ccc(OCCn2cc(C(=O)C(C)(C)C)c3ccccc32)cc1	none
Cc1sc2nc(SCC(=O)NCc3ccccn3)[nH]c(=O)c2c1C	none
Cc1ccc(S(=O)(=O)N2CCN(Cc3cc(C(C)C)ccc3O)CC2)cc1	none
CCCCCOc1ccc(C2C(C(=O)OCC)=C(C)N=C3SCCC(=O)N32)cc1OC (centres undefined)	none
CCOC(=O)NC(=S)Nc1ccc(C(C)(C)C)cc1	Dicer inh 5.1
O=C(Nc1cccc2cccnc12)c1ccco1	none
CCOC(=O)c1ccc(NC(=O)CS(=O)(=O)C(C)C)cc1	none
COC(=O)c1c(NC2=NS(=O)(=O)c3ccccc32)sc2c1CCCC2	none
COc1cc(OC)cc(C(C)(C)OC(=O)NCCC(=O)O)c1	none
CS(=O)(=NS(=O)(=O)c1ccc(Cl)c(Cl)c1)c1ccccc1 (centres undefined)	none
CC(C)(C)NC1=C(C#N)C(=O)NC(c2ccccc2O)S1 (centres undefined)	Dicer inh 3.9
C=CCOC(=O)C1=C(C)NC2=C(C(=O)CCC2)C1c1cc(Br)c(O)c(OCC)c1 (centres undefined)	none
Nc1cccc2[nH]c(-c3ccccc3)nc12	Dicer inh 3.9
COc1ccc(S(=O)(=O)N(CCC#N)C2CCc3ccccc32)cc1OC (centres undefined)	none
CC(C(=O)O)c1cccc(Oc2ccccc2)c1 (centres undefined)	none
CCOC(=O)c1c(CN(CC)CC)oc2ccc(OC)cc12	none
CCCN1C(=O)C2(/C(=C(/O)c3ccc(C)cc3)C(=O)C(=O)N2CCCOC)c2ccccc21 (centres undefined)	none
CCOC(=O)C1=NN(c2ccc(C)cc2)/C(=C/C2=NCCc3cc(OC)c(OC)cc32)S1	Dicer inh 4.4
CCCCC(=O)N(c1ccc2oc(=O)sc2c1)S(=O)(=O)c1ccc(OC)c(OC)c1	Dicer inh 3.86
O=C1CCC(c2ccccc2)C(O)=C1C=Nc1ccc(Cl)cc1 (centres undefined)	none
CCOc1ccc(C2Nc3cc(C)c(C)cc3NC3=C2C(=O)CC(C)(C)C3)cc1 (centres undefined)	none
Cc1ccc2c(c1)-c1cc(C)nn1C(c1ccccc1O)N2 (centres undefined)	none
Clc1cc(NCc2ccc3c(c2)OCO3)ccc1N1CCOCC1	Dicer inh 6.9
COc1ccc(N2C(=O)C3C4C=CC(CC4)C3C2=O)cc1 (centres undefined)	none
CCCCCn1c(C2CC(=O)N(c3ccccc3)C2)nc2ccccc21 (centres undefined)	Dicer inh 5.3
COC(=O)c1cc2c(s1)-c1cc(Cl)ccc1SC2	none
COc1ccccc1C1C2=C(CC(C)(C)CC2=O)Nc2[nH]c(=O)[nH]c(=O)c21 (centres undefined)	none
COC(=O)c1cc(=O)n2c(-c3cc(Cl)cc(Cl)c3)nnc2s1	none
Cc1cc(C)c(C)c(C(=O)/C=C/C(=O)O)c1C	none
CC(C)OC(=O)c1ccc(COC(=O)CCc2nc3ccccc3[nH]c2=O)cc1	Dicer inh 3.4
COc1cccc(N2CC(=O)N(NC(=O)NC3CCCCC3)CC2=O)c1	none
CN(C)c1ccc(CNCCC(c2ccccc2)C2CCOC(C)(C)C2)cc1 (centres undefined)	none
CCCCSC1=C(C#N)C(=O)NC(c2ccc(OC)c(OC)c2)S1 (centres undefined)	Dicer inh 3.4
COc1ccc(CO)c(Cl)c1OC	none
Cn1c(=O)c(C(=O)NCc2ccccn2)c(O)c2ccccc21	Dicer inh 10
CCCS(=O)(=O)N1CCN(Cc2ccco2)CC1	none
COc1ccc(O)c(C2=NN3C(C2)c2ccccc2OC3c2cc(OC)ccc2OC)c1 (centres undefined)	none
COC(=O)C1C(=O)NC(SCc2ccccc2)=C(C#N)C1c1ccccc1Cl (centres undefined)	none
CN1C(=O)COc2ccc(C(=O)c3cc4ccccc4o3)cc21	none
COc1ccc(C2CC(=O)C3=C(C2)Nc2nc4ccccc4n2C3c2ccco2)cc1 (centres undefined)	none
O=S(=O)(c1ccc(NC(=S)Nc2ccc3c(c2)OCO3)cc1)N1CCCCC1	none
CSCCC1Oc2ccc(Cl)cc2C2CC(c3ccccc3O)=NN12 (centres undefined)	none
CCn1c(SCc2nc(-c3ccc(Br)cc3)no2)nnc1-c1ccco1	none
Cc1ccc(C)c(NCc2ccc3c(c2)OCO3)c1	Dicer inh 5.4
